We go through 17 compounds from PubChem BioAssay (EPA / NIEHS).

The target in assay [1] is Nuclear respiratory factor 1 (Homo sapiens) (UniProt Q16656). Description: ATG_NRF1_CIS: Attagene CIS-FACTORIAL HepG2 Assay for human Nuclear Respiratory Factor 1 (NRF1) Orphan Gene (AID 2282987). The settings on record: HepG2 NRF1 cis-element reporter, Attagene multiplex; actives raise or lower the signal. The gist of the method: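 Transcriptional reporter readout, one component of a 52-endpoint multiplexed HepG2 panel. Exposure 24 h; mRNA detected via RT-PCR and fluorescent capillary electrophoresis; fitting in both directions against DMSO.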
Nuclear respiratory factor 1 (Homo sapiens), sequence (Q16656 whole entry, looked up): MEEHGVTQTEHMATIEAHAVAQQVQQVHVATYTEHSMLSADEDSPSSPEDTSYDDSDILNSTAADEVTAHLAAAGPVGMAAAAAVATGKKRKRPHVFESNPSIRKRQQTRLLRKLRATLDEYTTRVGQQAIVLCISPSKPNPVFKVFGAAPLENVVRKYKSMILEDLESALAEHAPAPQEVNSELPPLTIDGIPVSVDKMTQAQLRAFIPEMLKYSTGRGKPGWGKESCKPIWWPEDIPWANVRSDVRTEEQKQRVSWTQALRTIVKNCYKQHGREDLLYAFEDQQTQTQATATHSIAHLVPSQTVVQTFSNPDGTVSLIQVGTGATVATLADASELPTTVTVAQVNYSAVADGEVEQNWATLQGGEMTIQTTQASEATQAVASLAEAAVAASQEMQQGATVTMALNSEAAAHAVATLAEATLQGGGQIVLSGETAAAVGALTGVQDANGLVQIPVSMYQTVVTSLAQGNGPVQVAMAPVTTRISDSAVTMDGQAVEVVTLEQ

Assay [2] is described as follows: ATG_NFI_CIS: Attagene CIS-FACTORIAL HepG2 Assay for human Nuclear Factor I (NFI) (AID 2282989). The settings on record: HepG2 cis-regulatory reporter, NFI response element transcription; actives raise or lower the signal. The gist of the method: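 Multiplexed cis-reporter system in human HepG2 cells reports native TF activity as reporter mRNA induction 24 h post-dose. Fragments labelled with 6-FAM, HpaI-digested and resolved by capillary electrophoresis; activity fitted both directions versus DMSO.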

In assay [3] the target is Myc proto-oncogene protein (Homo sapiens) (UniProt P01106). Put plainly: ATG_Myc_CIS: Attagene CIS-FACTORIAL HepG2 Assay for human Myelocytomatosis (Myc) Proto-Oncogene Transcription Factor (AID 2282990). The note with it: HepG2, Attagene cis-reporter transcription factor activity; actives raise or lower the signal. The gist of the method: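 Fluorescence intensity of reporter-specific cDNA fragments, separated by capillary electrophoresis, gives the signal. Transfected HepG2 cells carrying cis-promoter reporter constructs are incubated with compound for 24 h; DMSO serves as baseline.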
Myc proto-oncogene protein (Homo sapiens), sequence (P01106 whole entry, looked up, the tested form may be a part): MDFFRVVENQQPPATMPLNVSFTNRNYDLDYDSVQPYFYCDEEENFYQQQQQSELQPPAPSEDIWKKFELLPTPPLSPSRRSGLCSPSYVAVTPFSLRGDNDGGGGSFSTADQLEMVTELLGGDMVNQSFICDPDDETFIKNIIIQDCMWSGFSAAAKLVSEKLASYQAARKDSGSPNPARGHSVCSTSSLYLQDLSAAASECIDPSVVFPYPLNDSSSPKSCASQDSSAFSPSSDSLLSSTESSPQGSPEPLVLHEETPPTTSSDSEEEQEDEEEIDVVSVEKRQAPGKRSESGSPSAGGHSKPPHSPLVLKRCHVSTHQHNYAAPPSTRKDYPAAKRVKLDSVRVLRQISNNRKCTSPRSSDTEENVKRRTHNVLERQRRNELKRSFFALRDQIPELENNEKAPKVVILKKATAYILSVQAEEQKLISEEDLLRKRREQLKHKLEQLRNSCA

Assay [4] is described as follows: ATG_NRF2_ARE_CIS: Attagene CIS-FACTORIAL HepG2 Assay for human Nuclear Factor Erythroid 2 Related Factor 2 (NFR2) response to Antioxidant Response Elements (ARE) (AID 2282992).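 As to AC50: reporter mRNA level measured by RT-PCR and capillary electrophoresis fluorescence.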 The settings on record: HepG2 Attagene ARE/NRF2 reporter, transcription factor activity; actives raise or lower the signal. The gist of the method: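 HepG2 cells transiently transfected with multiplexed cis-regulated reporter transcription units measure endogenous transcription factor activity. Reporter mRNA at 24 h is quantified by RT-PCR, fluorescent labelling and capillary electrophoresis, with bidirectional fitting relative to DMSO.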

The nature of assay [5]: ATG_Oct_MLP_CIS: Attagene CIS-FACTORIAL HepG2 Assay for human Octamer-Binding Transcription Factor (Oct) (AID 2282993). The settings on record: HepG2 Attagene cis-factorial Oct reporter, mRNA; actives raise or lower the signal. The gist of the method: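 After 24 h compound exposure, transfected HepG2 cells were lysed for total RNA; reporter-specific cDNA was PCR-amplified, fluorescently labelled and sized by capillary electrophoresis. Bidirectional curve fitting used DMSO as baseline.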

Assay [6] concerns the target Cellular tumor antigen p53 (Homo sapiens) (UniProt P04637). Description: ATG_p53_CIS: Attagene CIS-FACTORIAL HepG2 Assay for human p53 Transcription Factor (AID 2282994). The note with it: HepG2 p53 cis-element reporter, Attagene mRNA; actives raise or lower the signal. The method in brief:
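HepG2 cells transiently transfected with multiplexed cis-regulated reporter transcription units read endogenous TF activity. After 24 h compound exposure, reporter mRNA was quantified by RT-PCR, fluorescent labelling, HpaI digestion and capillary electrophoresis; bidirectional fits versus DMSO baseline.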

Assay [7] in a line: BSK_3C_TissueFactor: BioMAP Diversity Plus: 3C Assay for Tissue Factor Biomarker Activity (AID 2282997). The settings on record: BioMAP 3C HUVEC, tissue factor biomarker readout; actives raise or lower the signal. The gist of the method:
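Human vascular primary cells (umbilical vein endothelium) received test chemical; Tissue Factor was determined by ELISA at 24 h, and both gain and loss of signal versus DMSO were fitted.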

Assay [8] can be described thus: BSK_3C_VCAM1: BioMAP Diversity Plus: 3C Assay for Vascular cell adhesion molecule 1 (VCAM1) Biomarker Activity (AID 2282999). The settings on record: BioMAP 3C HUVEC, VCAM1 ELISA, cytokine-stimulated; actives raise or lower the signal. The method in brief:
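Human umbilical vein endothelial cells (3C system), biomarker read by ELISA 24 h after dosing; bidirectional fit against DMSO baseline. Cytotoxicity tracked by SRB total-protein staining in parallel cultures at biomarker time.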
On the technique in general: An ELISA detects its analyte on a solid surface through an enzyme-linked reagent.

Assay [9] can be described thus: BSK_3C_uPAR: BioMAP Diversity Plus: 3C Assay for Urokinase-type plasminogen activator receptor (uPAR) Biomarker Activity (AID 2282998). The note with it: BioMAP 3C HUVEC, uPAR biomarker ELISA; actives raise or lower the signal. The method in brief:
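Values derive from bidirectional curve fitting relative to DMSO, which served as baseline of activity. uPAR was measured by ELISA in human umbilical vein endothelial primary cultures 24 h after compound addition.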

Calls of active or inactive are those of the source. The calls were made as follows: active = hit-call score of the fitted dose curve at least 0.9, where 1 is the maximum; inactive = score below 0.9.

Cellular tumor antigen p53 (Homo sapiens), sequence (P04637 whole entry, looked up): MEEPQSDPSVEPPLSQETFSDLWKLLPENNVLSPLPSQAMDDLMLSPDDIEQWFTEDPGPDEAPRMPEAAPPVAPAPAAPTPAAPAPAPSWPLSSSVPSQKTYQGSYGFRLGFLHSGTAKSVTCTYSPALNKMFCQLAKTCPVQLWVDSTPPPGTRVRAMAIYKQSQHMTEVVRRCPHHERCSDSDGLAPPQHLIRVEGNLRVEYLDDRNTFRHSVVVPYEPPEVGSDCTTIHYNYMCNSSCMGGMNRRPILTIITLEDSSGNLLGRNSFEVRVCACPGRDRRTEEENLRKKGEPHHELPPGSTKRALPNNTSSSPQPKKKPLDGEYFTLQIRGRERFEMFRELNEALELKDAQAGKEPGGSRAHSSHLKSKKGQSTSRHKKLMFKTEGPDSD

One may read the AC50 as the concentration at which the activity in the assay is half-maximal. `CC(C)[C@H](C(=O)O[C@H](C#N)c1cccc(Oc2ccccc2)c1)c1ccc(Cl)cc1`: the outcome in assay [1], in assay [2], in [3], in assay [5], in [6] and in assay [7] was inactive. The result in assay [8] was inactive. Moreover, in assay [4], the half-maximal activity concentration (AC50) is 0.938 µM (active).

For the compound `CCOP(=S)(OCC)OC(Cl)C(Cl)(Cl)Cl` (stereo not given), the outcome in assay [1], in [2], in assay [3], in assay [6], in assay [7] and in [9] was inactive. For the same compound, the figures for the AC50 in [4], in assay [5] and in assay [8] were 50 µM (active), 29.2 µM (active) and 14.6 µM (active), respectively.

For `CNC(=O)ON=C(C)SC`, the result in [1], in assay [2], in assay [3], in assay [4], in [5] and in assay [6] was inactive. Further, the outcome in assay [7] and in assay [9] was inactive.

Turning to `CCCOc1nn(C(=O)NS(=O)(=O)c2ccccc2C(=O)OC)c(=O)n1C`, the call in [1], in assay [2], in assay [3], in assay [4], in assay [5] and in [6] was inactive. The outcome in assay [7] was inactive. Also, in assay [8], the concentration at half-maximal activity (AC50) was 1.09 µM (active).

`COc1ccc(C(=CC(=O)N2CCOCC2)c2ccc(Cl)cc2)cc1OC`: the compound was classed as inactive in [1], in assay [2], in assay [3], in [6], in assay [7] and in [8]. Also, the AC50 in assay [4] is 8.76 µM (active); in assay [5], 13.8 µM (active).

In the case of `CCc1cnc(C2=NC(C)(C(C)C)C(=O)N2)c(C(=O)O)c1` (stereo not given), the result in assay [1], in assay [2], in [3], in [4], in assay [5] and in [7] was inactive. Further, in [8], the result was inactive.

For the compound `Cc1cc(C2CC2)nc(Nc2ccccc2)n1`, the concentration at half-maximal activity (AC50) is 76 µM (active) in assay [1], 29.3 µM (active) in assay [2], 13 µM (active) in [4] and 15.7 µM (active) in assay [5]. The compound was called inactive in [3], in assay [6], in assay [7] and in assay [8].

Consider `CCOC(=O)COc1cc(-c2nn(C)c(OC(F)F)c2Cl)c(F)cc1Cl`, for which the call in assay [1], in assay [2], in assay [3], in assay [4], in assay [5] and in assay [6] was inactive. Besides, the result in assay [7] and in assay [8] was inactive.

For the compound `COP(=O)(OC)OC(Br)C(Cl)(Cl)Br` (stereo not given), the result in [1], in assay [2], in assay [3], in assay [4] and in assay [5] was inactive. Further, in assay [7], the concentration at half-maximal activity (AC50) is 16.3 µM (active).

Take `CN(C)NC(=O)CCC(=O)O`: the compound was called inactive in assay [1], in [2], in [3], in assay [4], in [5] and in assay [6]. Moreover, the outcome in [7], in assay [9] and in assay [8] was inactive.

With `COc1cc(OC)nc(Sc2cccc(Cl)c2C(=O)O)n1`, the compound was classed as inactive in assay [1], in assay [2], in assay [3], in [4], in assay [5] and in assay [6]. For the same compound, the outcome in [7] and in [9] was inactive.

With `CCCCN(CC)c1c([N+](=O)[O-])cc(C(F)(F)F)cc1[N+](=O)[O-]`, the compound was classed as inactive in assay [1], in assay [2], in assay [3], in assay [6], in assay [7] and in assay [8]. Besides, the AC50 is 6.46 µM (active) in [4] and 12.7 µM (active) in assay [5].

With `CCOP(=S)(OCC)Oc1ccc([N+](=O)[O-])cc1`, the outcome in assay [1], in assay [2], in [3], in assay [6], in [7] and in assay [9] was inactive. Besides, the outcome in [8] was inactive. The AC50 in [4] is 23.5 µM (active); in assay [5], 50 µM (active).

Turning to `Nc1c(Cl)cc([N+](=O)[O-])cc1Cl`, the result in assay [1], in [3], in assay [7] and in assay [8] was inactive. Moreover, the half-maximal activity concentration (AC50) in [2] is 50 µM (active); in assay [4], 41.1 µM (active); in [5], 50 µM (active).

Take `COP(=O)(OC)SCn1c(=O)oc2cc(Cl)cnc21`: the compound was classed as inactive in assay [1], in assay [2], in assay [3], in assay [5], in assay [6] and in [7]. In addition, the outcome in [9] was inactive. For the same compound, the half-maximal activity concentration (AC50) in assay [4] is 8.25 µM (active).

Consider `CC(COc1ccc(Oc2ccccc2)cc1)Oc1ccccn1` (stereo not given), for which the compound was classed as inactive in [1], in [2], in assay [3], in assay [6], in assay [7] and in [8]. Besides, the results for the half-maximal activity concentration (AC50) in assay [4] and in assay [5] were 7.23 µM (active) and 13 µM (active), respectively.

As for `CCNc1nc(Cl)nc(NC(C)(C)C#N)n1`, the compound was classed as inactive in [1], in assay [2], in assay [3], in assay [4], in assay [5] and in assay [6]. Moreover, the outcome in assay [7] and in assay [8] was inactive.
